Assay outcomes: PubChem, National Center for Advancing Translational Sciences (NCATS)
This is a sample that favours compounds with a hit; in the whole collection about 17% have one here.
TGFb inhibitor: qHTS for Inhibitors of TGF-b | HepG2 CAGA-GFP TGF-b/SMAD3 reporter, GFP fluorescence, 18 h; TGF-beta stimulated, 500 pg/mL final | Potency, µM (series often up to 46.1 µM), for the others: at the top dose activity, negative = inhibition, most hits filed as inhibitors | 410,000 compounds, 1.2% hits | AID 588855, 2011; also: % is scaled to controls: 0 for no effect and ±100 for the full control effect; nearly all actives have a fitted effect of over 65% in size
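GFP signal (ex488/em500-530) from TGF-beta-stimulated HEPG2 CAGA-GFP cells, 500 pg/mL final, 18 h at 37 degrees C in DMEM plus 1% FBS, normalized to unstimulated and DMSO-stimulated controls.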
HepG2 tox: qHTS for Inhibitors of TGF-b: Cytotox Counterscreen; HepG2 CAGA-GFP viability, ATP luminescence, 18 h; Potency, µM (series often up to 46.1 µM), without a hit: top-dose activity change, negative = cytotoxicity, hits mostly cytotoxic; 410,000 compounds, 0.76% hits
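HepG2 CAGA-GFP cells (1000/well, DMEM with 1% FBS) received compound, then TGF-beta at 500 pg/mL final, and were incubated 18 hours at 37 degrees C. Viability was read by CellTiter-Glo luminescence. Media-only wells were set as complete cell-killing and DMSO as no toxicity.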
HT1080 IDH1KD tx: qHTS for induction of synthetic lethality in tumor cells producing 2HG: qHTS for the HT-1080-IDH1KD cell line | 360,000 compounds, 2% hits | HT-1080 IDH1 knockdown viability, ATP luminescence, 48 h | Potency, µM (highest dose often 46.1 µM), for inactives: top-dose activity, negative = toxicity, usual class: cytotoxic;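 also: 0% = DMSO wells and -100% = cell-free medium wells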
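Cytotoxicity counter-line: IDH1KD HT-1080, 48 h, CellTiter-Glo. Curves classed by r2, magnitude and activity.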
HT1080NT lethal: qHTS for induction of synthetic lethality in tumor cells producing 2HG: qHTS for the HT-1080-NT fibrosarcoma cell line; HT-1080-NT fibrosarcoma viability, CellTiter-Glo ATP luminescence, 48 h; Potency, µM (series often up to 46.1 µM), without a hit: top-dose activity, negative = less viability, hits mostly cytotoxic; 360,000 compounds, 1.6% hits; AID 686970, 2013;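 also: NT is the 2HG producing partner of a matched IDH1 knockdown line; 0% = DMSO-treated cells and -100% = media-only wells without cells; nearly all actives have a fitted effect of over 55% in size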
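Luminescent CellTiter-Glo readout after 48 hours of compound exposure at 37 degrees C defined viability of HT-1080-NT cells. Activity was normalized to DMSO wells and cell-free media wells; concentration-response curves were fitted and assigned curve classes.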
TDP1 cell noCPT: qHTS for Inhibitors of human tyrosyl-DNA phosphodiesterase 1 (TDP1): qHTS in cells in absence of CPT | AID 686978, 2013 | Potency, µM (highest dose often 46.2 µM), for the others: at the highest dose activity change, negative = growth inhibition, usual class: inhibitors | DT40 Tdp1-/- hTDP1 cells, no CPT, ATP luminescence, 48 h | 420,000 compounds, 15% hits; also: % is scaled to controls: 0 for no effect and ±100 for the full control effect; nearly all actives have a fitted effect of over 55% in size
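Camptothecin absent (DMSO only). Human TDP1-complemented DT40 knockout cells, 400 cells/well, 37 °C for minimum 48 hr; ATP measured via CellTiter-Glo, 30 min dark incubation, luminescence.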
TDP1 cell CPT: qHTS for Inhibitors of human tyrosyl-DNA phosphodiesterase 1 (TDP1): qHTS in cells in presence of CPT; chicken DT40 Tdp1-/-;hTDP1 cells + 20 nM CPT, ATP luminescence, 48 h; 420,000 compounds, 12% hits; Potency, µM (top dose mostly 46.2 µM), for the others: at the highest dose activity change, negative = growth inhibition, most hits filed as inhibitors; also: % is scaled to controls: 0 for no effect and ±100 for the full control effect; nearly all actives have a fitted effect of over 55% in size
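Cell growth measured by CellTiter-Glo luminescence after a minimum 48 h, 37 C compound exposure with 20 nM CPT in Tdp1-knockout DT40 cells stably expressing hTDP1, seeded 400/well; qHTS titration format.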
* hit, by the source's call; ? = inconclusive; . = no result given; ! = a repeat was not active; [ ] = dose if it differs, or a comment. Calls follow the shape of the dose curve; as a rule, active = well fitted curve in the direction sought with a large enough effect; inconclusive = small, poorly fitted or top-dose-only effect, or another doubt; inactive = no such curve, though single readings can be large; an effect the other way counts as inactive or inconclusive. Potency is read from the fitted curve at half-maximal effect.

SMILES | TGFb inhibitor | HepG2 tox | HT1080 IDH1KD tx | HT1080NT lethal | TDP1 cell noCPT | TDP1 cell CPT
C=CCn1c(O)c(C(C)=NCCCN(C)C)c(=O)[nH]c1=O | 15% | 2% | 22% | 15% | 25% | 13%
C=C1CCN([C@@H](CC(C)C)C(=O)Nc2ccc(OC)cc2)S(=O)(=O)c2ccccc21 | 6% | -11% | 2% | -2% | 23µM* | ?
CCc1ccc(OCC(=O)N2CCN(Cc3ccc4c(c3)OCO4)CC2)cc1 | -17% | -38% | -17% | -22% | ? | -4%
COc1ccc(C)cc1NC(=O)c1cccn(Cc2ccccc2Cl)c1=O | 2% | -8% | . | . | -1% | -29%
Cc1ccc2c(c1)C1CN(C)CCC1N2C(=O)COc1ccc(N(C)S(=O)(=O)c2cccs2)cc1 (configuration not stated) | -25% | -18% | -18% | -29% | ? | -28%
CC(C)NS(=O)(=O)c1ccc(OCC(=O)N2CCN(Cc3ccc4c(c3)OCO4)CC2)c(Cl)c1 | ? | -23% | ? | ? | 18µM* | 16µM*
Cc1[nH]c2c(Cl)cccc2c(=O)c1CN1CCCCCC1 | 3% | -12% | 13% | 11% | -16% | ?
N#Cc1ccc(NC(=O)CN2C(=O)NC3(CCCCCCC3)C2=O)cc1Cl | ? | -34% | ? | -4%[9.24 µM] | 7.3µM* | 12µM*
COc1cccc(C(=O)NCc2nc(-c3cccc(NC(=O)c4ccoc4C)c3)oc2C)c1 | . | . | . | . | ? | 11%[9.04 µM]
Clc1ccc(C2NCCc3[nH]cnc32)cc1 (configuration not stated) | -3% | -12% | -4% | 4% | 2% | -9%
O=[N+]([O-])c1nccn1CC(O)CN1CC1 (configuration not stated) | 20% | -3% | 14% | 23% | 10µM* | 12µM*
COc1ccc2c(c[n+](C)c3c4cc5c(cc4ccc23)OCO5)c1OC | . | . | . | . | 1.3µM* | 1.3µM*
CN(C)CCCN1c2ccccc2Sc2ccc(Cl)cc21 | ? | 18µM*! | ? | 15µM*! | 23µM*! | 11µM*!
CCOC(=O)c1c(-n2c(C)cc(/C=C3\C(=O)NC(=O)N(C)C3=O)c2C)sc2c1CCCC2 | -10% | -14% | 3% | 14% | ? | ?
Cc1cc(C(=O)CN2C(=O)c3ccccc3C2=O)c(C)n1C1CC1 | -8% | 6% | 10% | 9% | ? | ?
COP(=S)(OC)SCn1nnc2ccccc2c1=O | 16% | -15% | . | . | 23µM* | ?
Cc1ccc(C2=CCNCC2)cc1 | 12% | 0% | -1% | 6% | -16% | -2%
Cc1ccc(-c2cn3c(=S)[nH]nc3s2)cc1 | 0% | 3% | 3% | -3% | ? | -27%
CCOC(=O)C1C(C=C(C)C)C1(C)C (configuration not stated) | . | . | . | . | 17% | -5%
CC1CCCN(CCCNC(=O)c2ccc3c(c2)N(Cc2cccc(Cl)c2)C(=O)c2ccccc2S3=O)C1 (configuration not stated) | 18µM* | 13µM* | ? | -25% | ? | ?
COC(=O)C1=C(c2ccc(-c3ccccc3)c(F)c2)C[C@@H]2CC[C@H]1N2C(=O)N1CCCCC1 | ? | -5% | 21µM* | ? | 1.3µM* | 2.3µM*
CC(C)NC(=O)Cn1cc(C(=O)c2ccccc2F)c2ccccc21 | -13% | -19% | ? | -19% | -26% | -25%
CCn1c(C)c(C(=O)Nc2ccc(OC)cc2)c2cc(OC)ccc21 | 16% | 7% | -2% | -10% | ? | -20%
COc1ccc(NC(=O)CN2C(=O)C(C)N=C(c3ccccc3F)c3cc(Cl)ccc32)c(OC)c1 (configuration not stated) | ? | -15% | . | . | ? | ?
COc1cccc(OP(=O)(Nc2ccccc2)Oc2cccc(OC)c2)c1 | ? | -34% | -11% | -30% | -24% | ?
SMILES | TGFb inhibitor | HepG2 tox | HT1080 IDH1KD tx | HT1080NT lethal | TDP1 cell noCPT | TDP1 cell CPT
COC(=O)C1=C(c2ccc(-c3ccccc3)c(F)c2)C[C@@H]2CC[C@H]1N2C(=O)N1CCCC1 | ? | -28% | -26% | -19% | 1.2µM* | 1.6µM*
Cc1cccc(OCC(O)CN2CC2)c1 (configuration not stated) | -6% | 1% | 16% | 3% | 6.5µM* | 3.7µM*
Oc1ccc2c3c1O[C@H]1c4c(c5ccccc5n4Cc4ccccc4)C[C@]4(O)[C@H](C2)N(CC2CC2)CC[C@@]314 | . | . | . | . | 13µM* | 12µM*
COc1cc(Br)cc(CN2CCN(C)CC2)c1O | -2% | -2% | 2% | 7% | 1% | 0%
Cc1ccc(C)c(N2CCN(C(=O)C3CCCN(S(=O)(=O)c4cccc5nsnc45)C3)CC2)c1 (configuration not stated) | ? | -18% | . | . | 7.3µM* | 5.8µM*
COc1ccc(Cc2nccc3cc(OC)c(OC)cc23)cc1OC | 2% | -24% | ? | ? | 5.8µM* | 8.2µM*
N#Cc1ccc(CN2CCC3(CC2)CCN(C(=O)Oc2ccccc2)CC3)cc1 | . | . | . | . | -21% | -1%
CC1CCCCC1NC(=O)Cn1c(=O)oc2cc(S(=O)(=O)N3CCCC3)ccc21 (configuration not stated) | -4% | -72% | -13% | -17% | ? | ?
